# In PubChem BioAssay AID2685 (National Center for Advancing Translational Sciences (NCATS), 2010):
# The campaign covered roughly 320,000 compounds. About 2,100 (0.66%) were called active. Roughly 53% stayed inconclusive and do not appear here. Calls come from the whole dose curve; as a rule, active = well fitted inhibition curve with a large enough effect in the signal ratio, with a control signal flat (not every such curve was filed as active); inconclusive = small, poorly fitted or top-dose-only effect, or effect the other way, or a change in a side signal; inactive = flat fitted curve, though single readings scatter; the % refers to the signal ratio. What follows is part of a selection rich in actives, with near analogues and random picks from the rest.
# Assay: qHTS Assay for Lipid Storage Modulators in Drosophila S3 Cells;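 for cell number change: cells counted by Cell Tracker Red CMTPX staining in the red channel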; for lipid storage change, negative = inhibition: % is set by controls: 0 for no effect and ±100 for the full control effect
# Conditions: BODIPY lipid droplet fluorescence, 18-24 h, cells fed with added oleic acid; cell number change: measured here: cell count max response; series mostly up to 46.1 µM; lipid storage change, negative = inhibition: at the top concentration
# How it was run: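 Laser-scanning cytometry quantifies lipid droplet accumulation (500–530 nm total intensity; droplet/cell object ratio) in oleic acid-fed (400 uM added) Drosophila S3 cells treated with a concentration series. 20 uM Triacsin C defined 100% inhibition.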
# Potency is the fitted concentration of half-maximal effect.
SMILES,"lipid storage change, negative = inhibition",cell number change [%],outcome,Potency
O=C(CCn1[nH]c(=O)c2ccccc2c1=O)NCCO,,1.53,,11.6 µM (active)
COc1cccc(C2/C(=C(/O)c3ccncc3)C(=O)C(=O)N2CCCN(C)C)c1 (centres undefined),,2.93,,6.51 µM (active)
COc1ccccc1N(CC(=O)Nc1ccccc1C(=O)N1CCOCC1)S(C)(=O)=O,5.39% (inactive),1.26,,
NS(=O)(=O)c1cc(Cl)c(NC(=O)COC(=O)c2ccccn2)c(Cl)c1,,16.5,inactive,
COc1ccc(-c2ccc(CCC(=O)O)n2-c2ccccc2O)cc1,2.11% (inactive),6.08,,
Cc1cc(C(=O)OCC(=O)NC2CCC(C)CC2)c(C)o1 (centres undefined),8.06% (inactive),1.2,,
COCCn1c(SCC(=O)Nc2ccc(F)cc2)nc2ccccc2c1=O,-11.7% (inactive),3.47,,
O=S(=O)(NCC(c1cccs1)N1CCc2ccccc2C1)c1ccccc1 (centres undefined),-15.3% [at 0.0737 µM] (inactive),2.02,,
O=c1[nH]ncc(N2CCN(Cc3ccccc3)CC2)c1Cl,13.6% (inactive),12.7,,
COc1ccc(CNC(=O)C2=CC(c3ccc(OC)cc3)=NS(=O)(=O)N2C)cc1,,-7.78,inactive,
Cc1c(OCC(=O)NCC(O)c2ccccc2)ccc2c(-c3ccccc3)cc(=O)oc12 (centres undefined),,-9.69,,16.4 µM (active)
COc1ccc(/C=C2\SC(=Nc3ccccc3)NC2=O)cc1,-17.6% (inactive),-6.61,,
O=C(COc1ccc(Br)cc1)N1CCNC1=O,,-1.77,inactive,
O=C(CSc1nnnn1-c1ccc2c(c1)OCCO2)N1CCN(C(=O)c2ccco2)CC1,1.65% (inactive),-0.608,,
Cc1ccc(NS(=O)(=O)c2ccc(-c3ccc(=O)[nH]n3)o2)c(C)c1,-11.7% (inactive),3.54,,
Cn1cc(CCC(=O)N2CCCC(CCC(=O)NCc3ccccc3F)C2)cn1 (centres undefined),6.07% (inactive),3.88,,
O=C(Nc1ccccn1)c1cc(-n2cnnc2)ccc1Cl,1.83% (inactive),-4.08,,
Cc1ccc(-c2nnn(CC(=O)N3C(C)CCCC3C)n2)cc1 (centres undefined),,-11,,10.3 µM (active)
C/C(=N\NC(=O)c1ccc(Cl)cc1)c1cccc(NC(=O)c2cccnc2)c1,12.1% (inactive),13.4,,
COc1cc(/C=C/C(=O)OCC(=O)N2CCC(C)CC2)ccc1O,20% (inactive),24.6,,
O=P(c1ccccc1)(c1ccccc1)C(O)c1ccncc1 (centres undefined),,15.4,inactive,
Cc1ccccc1CCN(C(=O)CN1C(=O)c2ccccc2S1(=O)=O)C(C(=O)NCC1CCCO1)c1ccncc1 (centres undefined),2.68% (inactive),-7.43,,
CC(=O)NCCc1nc2cc(NC(=O)c3cccc([N+](=O)[O-])c3)ccc2n1C,13.5% (inactive),,,

SMILES,"lipid storage change, negative = inhibition",cell number change [%],outcome,Potency
Clc1ccc(CNC2CCCC2)c(Cl)c1,-3.52% (inactive),-13.9,,
CC[n+]1c(/C=C/N(C)c2ccccc2)oc2ccc(F)cc21,,6.99,,25.9 µM (active)
O=C(C1=C[C@@H](C2CC2)C[C@@H](OCc2ccc(CO)cc2)O1)N1CCOCC1,17.1% (inactive),-6.29,,
COc1ccc(C(=O)NCCNc2nc3ccc(C)cc3cc2C#N)cc1,,-23.8,,20.6 µM (active)
Cc1cc(C)c2nc(-c3ccncc3)cc(C(=O)N3CCN(Cc4ccccc4Cl)CC3)c2c1,,-25.7,inactive,
COc1ccc(NS(=O)(=O)c2cccc(C(=O)NCC(c3ccco3)N3CCCC3)c2)cc1 (centres undefined),,21.4,inactive,
CCCn1c(=O)c2sccc2n2c(CCCC(=O)NC3CCN(Cc4ccccc4)CC3)nnc12,,6.65,inactive,
CCOC(=O)c1ccc(NC(=O)c2nc[nH]c2C(=O)N[C@@H](Cc2ccccc2)C(=O)OC(C)(C)C)cc1,,-20.1,,18.4 µM (active)
Cc1cccc(C)c1NC(=O)CN(C)C(=O)c1cccc(-n2cccc2)c1,9.6% [at 0.0737 µM] (inactive),,,
Cc1nnnn1/C(=C\c1ccccc1)C(=O)OCC(=O)N1CC2(C)CC1CC(C)(C)C2 (centres undefined),,-4.4,,1.84 µM (active)
O=C(NNc1nc2c(F)cccc2s1)c1cc(=O)c2ccccc2o1,,-1.04,inactive,
O=C(O)CSc1cccc2cccnc12,8.73% [at 9.22 µM] (inactive),8.53,,
COC(=O)c1ccc(Cl)c(NC(=O)CN(c2ccccc2)S(=O)(=O)c2ccc(OC)cc2)c1,-4.68% (inactive),-1.49,,
CCCN1CCc2c(sc(NC(=O)c3ccc(S(=O)(=O)N(C)c4ccccc4)cc3)c2C(=O)NC)C1,,-17.2,,4.11 µM (active)
O=C(CNC(c1ccccc1)c1ccccc1)NCc1ccccc1Cl,-4.84% (inactive),11.7,,
Cc1nn(CCCC(=O)NCc2ccco2)c(=O)c2nn(-c3ccccc3)c(C)c12,,,inactive,
CCOc1cc(/C=C2\COc3ccccc3C2=O)cc(Br)c1OCC(=O)N(C)C,,21.8,inactive,
CCn1c(CSc2nc(C)cs2)nc2cc(S(=O)(=O)N(C)C)ccc21,-12.7% (inactive),-5.93,,
CC1(C(=O)OCc2cc(=O)n3cc(Br)ccc3n2)CC1(Cl)Cl (centres undefined),28.5% (inactive),20.1,,
CC1Sc2ccc(S(=O)(=O)CCC(=O)NC3CCCCC3C)cc2NC1=O (centres undefined),,7.41,inactive,
CCN(CC)c1ccc(/C=C(\C#N)C(N)=O)cc1,-7.84% (inactive),-5.93,,
CCN=C1S/C(=C\c2cc(Br)c(O)c(OC)c2)C(=O)N1CC,-24.6% (inactive),-10.5,,
CC(=O)NCC1CCCN(C(=O)c2oc3c(F)cccc3c2C)C1 (centres undefined),,-13.1,inactive,
